Compounds with a hit are over-represented: about 5.3% of the library has one in this group of screens.
PfM18AAP inh-1: PfM18AAP enzyme inhibition | recombinant PfM18AAP, H-Glu-NHMec fluorogenic cleavage | inhibition, % at 7.35 µM | hit rate 1.2% among 290,000;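 active = inhibition above the campaign mean inhibition over all tested compounds plus 3 SD, cut at about 28% in these data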
ALR inh: human ALR oxidase inhibition via reduced H2O2; inhibition, % (concentration not given with the values); purified ALR, DTT oxidation, H2O2 HRP-luminol luminescence; hit rate 3.8% among 290,000; AID 485317;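 active = mean replicate inhibition above about 79%, with every replicate also reaching it, limit read from the data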
Target sequence (P55789 whole entry, looked up): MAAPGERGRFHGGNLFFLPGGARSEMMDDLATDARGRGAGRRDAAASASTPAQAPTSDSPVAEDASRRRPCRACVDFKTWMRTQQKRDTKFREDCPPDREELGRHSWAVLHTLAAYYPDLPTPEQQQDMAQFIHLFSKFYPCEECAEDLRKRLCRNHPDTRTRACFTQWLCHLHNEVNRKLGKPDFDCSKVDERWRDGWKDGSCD
HIF activator: HIF pathway transcriptional activation. hit rate 0.32% among 300,000. U2OS HRE-luciferase reporter, luminescence; normalized: DMSO 0%, desferrioxamine 100%. activation, % at 7.5 µM (by protocol);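 active = mean activation of at least 10% of the iron chelator positive control signal, with at least half of replicates also reaching 10%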
Mot1-301 SUMO: SUMOylation pathway inhibition by Mot1-301 growth rescue; growth rescue, % at 18.8 µM; AID 2716; S. cerevisiae Mot1-301 growth rescue, ATP luminescence, 38.5C; percent above DMSO median, 100 means doubled; hit rate 1% among 320,000;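 active = every valid replicate shows activation above 250% relative to neutral control wells; inactive = the rest, any valid replicate at or below 250%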
PfM18AAP inh-2: confirmation of Plasmodium falciparum M18 aspartyl aminopeptidase inhibitors | recombinant PfM18AAP, H-Glu-NHMec fluorogenic cleavage | shares compounds with PfM18AAP inh-1 | hit rate 28% among 2,400 | inhibition, % at 7.35 µM | AID 2170;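 active = mean inhibition over replicate wells above the hit cutoff set for the earlier primary screen, cut at about 29% in these data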
CTSL1 counter: Cathepsin L (human) inhibition, confirmation. shares compounds with PfM18AAP inh-1. purified cathepsin L1, Z-Leu-Arg-MCA fluorescence. inhibition, % at 5.96 µM. 2,400 tested, under 10 active. AID 2178;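 active = average inhibition across replicates above the hit cutoff set in the earlier primary screen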
Target sequence (P07711 whole entry, looked up): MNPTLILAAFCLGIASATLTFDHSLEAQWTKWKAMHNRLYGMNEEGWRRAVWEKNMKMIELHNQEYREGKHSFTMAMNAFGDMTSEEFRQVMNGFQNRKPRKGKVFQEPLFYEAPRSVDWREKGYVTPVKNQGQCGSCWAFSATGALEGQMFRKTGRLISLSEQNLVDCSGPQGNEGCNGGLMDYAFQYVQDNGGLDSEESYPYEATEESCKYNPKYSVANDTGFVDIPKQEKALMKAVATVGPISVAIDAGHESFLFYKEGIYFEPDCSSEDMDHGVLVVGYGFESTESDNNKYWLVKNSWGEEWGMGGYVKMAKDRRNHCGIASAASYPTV
Mot1 SUMO dose: yeast SUMO pathway inhibition in dose response; 2,300 tested, under 10 active; growth activity, percent, % at 42 µM; shares compounds with Mot1-301 SUMO; AID 493004; S. cerevisiae Mot1-301 galactose growth, ATP luminescence, 24 h; -100 = growth of slx-deleted rescue strain;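 active = Signal drops as the depositor expects, and the fitted half-maximal dose is no more than ten times the top valid tested dose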;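 note: more negative values mean stronger growth rescue toward the control strain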
Hits are given with their value.

`O=c1c2ccccc2nc(/C=C/c2ccccc2)n1-c1ccc(O)cc1` gave PfM18AAP inh-1 inactive, ALR inh inactive, HIF activator inactive and Mot1-301 SUMO inactive.
For O=c1[nH]c(=O)n(-c2ccc(F)cc2)c(O)c1/C=C1\C=Nc2ccccc21 the results were PfM18AAP inh-1 32, ALR inh inactive, HIF activator inactive, Mot1-301 SUMO inactive, PfM18AAP inh-2 29 and CTSL1 counter inactive.
For O=c1[nH]c(=O)n(-c2ccccc2F)c(O)c1/C=C1\C=Nc2ccccc21 the results were PfM18AAP inh-1 42, ALR inh 96, HIF activator inactive, Mot1-301 SUMO inactive, PfM18AAP inh-2 41 and CTSL1 counter inactive.
`CCN(CC)c1ccc(N=Cc2c(O)n(-c3ccc(OC)cc3)c(=O)[nH]c2=O)cc1` gave PfM18AAP inh-1 42, HIF activator inactive, Mot1-301 SUMO inactive, PfM18AAP inh-2 inactive and CTSL1 counter inactive.
CCCCn1c(O)c(C(CC)=NCCN2CCCCC2)c(=O)[nH]c1=O was read as PfM18AAP inh-1 inactive, ALR inh inactive, HIF activator inactive and Mot1-301 SUMO inactive.
`CCNCC1(c2ccc(OC)c(OC)c2)CCCC1` gave PfM18AAP inh-1 inactive, ALR inh inactive, HIF activator inactive and Mot1-301 SUMO inactive.
Screening O=c1[nH]c(=S)n(C2CC2)c(O)c1/C=N/Nc1cccc2ccccc12 returned PfM18AAP inh-1 inactive, ALR inh inactive, HIF activator inactive and Mot1-301 SUMO inactive.
`CC(Cc1ccsc1)NCc1cn[nH]c1-c1ccc(F)cc1F` (stereo not given) gave PfM18AAP inh-1 inactive, HIF activator inactive and Mot1-301 SUMO inactive.
Screening O=c1[nH]sc2cc(F)ccc12 returned PfM18AAP inh-1 58, HIF activator inactive, PfM18AAP inh-2 37 and CTSL1 counter inactive.
Screening Cc1ccccc1-n1c(O)c(C=Nc2ccc(N(C)C)cc2)c(=O)[nH]c1=O returned PfM18AAP inh-1 46, ALR inh 92, HIF activator inactive, Mot1-301 SUMO inactive, PfM18AAP inh-2 inactive and CTSL1 counter inactive.
`OC1(c2ccc(F)cc2)CC2CCC(C1)N2Cc1nnnn1C1CCCCC1` (stereo not given) gave PfM18AAP inh-1 inactive, ALR inh inactive, HIF activator inactive, Mot1-301 SUMO 674 and Mot1 SUMO dose inactive.
CC(C)C/C(=N/O)c1c[nH]c2ccccc12 was read as PfM18AAP inh-1 inactive, ALR inh inactive, HIF activator inactive, Mot1-301 SUMO 572 and Mot1 SUMO dose inactive.
For Cc1nc2ccc(P(=O)(O)O)cc2s1 the results were PfM18AAP inh-1 50, ALR inh inactive, HIF activator inactive, Mot1-301 SUMO inactive, PfM18AAP inh-2 inactive and CTSL1 counter inactive.
O=C1NC(=O)C(=Cc2cc3c(cc2[N+](=O)[O-])OCO3)C(=O)N1 was read as PfM18AAP inh-1 40, ALR inh inactive, HIF activator inactive, Mot1-301 SUMO inactive, PfM18AAP inh-2 inactive and CTSL1 counter inactive.
Screening COc1ccc(Oc2c(C)oc3cc(OC(=O)N(C)C)ccc3c2=O)cc1 returned PfM18AAP inh-1 inactive, ALR inh inactive, HIF activator inactive, Mot1-301 SUMO 524 and Mot1 SUMO dose inactive.
`CCCCn1c(=O)c(C(=O)Nc2ccsc2C(=O)OC)c(O)c2ccccc21` gave PfM18AAP inh-1 inactive, ALR inh inactive, HIF activator inactive and Mot1-301 SUMO inactive.
Screening CCN1CCN(Cc2cc3c(cc2[N+](=O)[O-])OCO3)CC1 returned PfM18AAP inh-1 48, ALR inh inactive, HIF activator inactive, Mot1-301 SUMO inactive, PfM18AAP inh-2 inactive and CTSL1 counter inactive.
C=CCn1c(O)c(C(CC)=Nc2ccc(N(C)C)cc2)c(=O)[nH]c1=O was read as PfM18AAP inh-1 52, ALR inh inactive, HIF activator inactive, Mot1-301 SUMO inactive, PfM18AAP inh-2 inactive and CTSL1 counter inactive.
Screening Cc1cccc(N2C(=O)NC(=O)/C(=C/c3cc4c(cc3[N+](=O)[O-])OCO4)C2=O)c1 returned PfM18AAP inh-1 inactive, ALR inh inactive, HIF activator inactive and Mot1-301 SUMO inactive.
For COc1cccc(NC(=O)N2CCC3(CC2)OCCO3)c1 the results were PfM18AAP inh-1 inactive, ALR inh inactive, HIF activator inactive and Mot1-301 SUMO inactive.
For O=c1c2ccccc2nc(/C=C/c2ccc(O)c(O)c2)n1-c1ccccc1 the results were PfM18AAP inh-1 63, ALR inh inactive, HIF activator inactive, Mot1-301 SUMO inactive, PfM18AAP inh-2 41 and CTSL1 counter inactive.
N#Cc1c(/N=C/c2ccc(O)cc2O)sc2c1C1CCN2CC1 was read as PfM18AAP inh-1 40, ALR inh inactive, HIF activator inactive, Mot1-301 SUMO inactive, PfM18AAP inh-2 inactive and CTSL1 counter inactive.
For O=C1CCCN1c1ccc(S(=O)(=O)O)cc1 (tested in a mixture with another compound) the results were PfM18AAP inh-1 80, ALR inh inactive, HIF activator inactive, Mot1-301 SUMO inactive, PfM18AAP inh-2 79 and CTSL1 counter inactive.
For Cc1ccc(NP(=O)(c2ccccc2)c2nc3ccccc3s2)cc1 (stereo not given) the results were PfM18AAP inh-1 inactive, ALR inh inactive, HIF activator inactive and Mot1-301 SUMO inactive.
`O=C(CCc1nnc2ccc(NCc3ccc(F)cc3)nn12)N1CCC2(CC1)OCCO2` gave PfM18AAP inh-1 inactive, ALR inh inactive, HIF activator inactive and Mot1-301 SUMO inactive.
COC(=O)[C@@H]1[C@@H](C(=O)OC)C2(c3ccccc3-c3ccccc32)N(c2ccc(Cl)cc2)N1C#N was read as PfM18AAP inh-1 inactive, ALR inh inactive, HIF activator inactive, Mot1-301 SUMO 427 and Mot1 SUMO dose inactive.
CC(C)c1ccc(N2C(=O)NC(=O)/C(=C/C=C/c3ccco3)C2=O)cc1 was read as PfM18AAP inh-1 inactive, HIF activator inactive and Mot1-301 SUMO inactive.
CCOP(=O)(OCC)c1cc(CC)ccc1O was read as PfM18AAP inh-1 inactive, ALR inh inactive, HIF activator inactive, Mot1-301 SUMO active and Mot1 SUMO dose inactive.
`Cc1ccc(N2C(=O)NC(=O)/C(=C/C=C/c3ccco3)C2=O)cc1` gave PfM18AAP inh-1 inactive, ALR inh inactive, HIF activator inactive and Mot1-301 SUMO inactive.
OC[C@H]1O[C@@H](n2cnc3cc(Cl)c(Cl)cc32)[C@H](O)[C@@H]1O was read as ALR inh inactive and Mot1-301 SUMO inactive.
CCN(CC)C(=O)c1ccc(NC(=O)c2ccc(N3CCCC3=O)cc2)cc1 was read as ALR inh inactive and Mot1-301 SUMO inactive.
CCOc1c(P(=S)(N(C)C)N(C)C)c(C)nn1-c1ccccc1 was read as PfM18AAP inh-1 inactive, ALR inh inactive, HIF activator inactive, Mot1-301 SUMO 891 and Mot1 SUMO dose inactive.
CC[C@]12CC[C@H](O)CC1=CCC1C2CC[C@]2(C)C(=O)CCC12 (stereo not given in full) was read as ALR inh inactive and Mot1-301 SUMO inactive.

High-throughput results deposited in PubChem BioAssay by several laboratories.
